Data on 25 molecules can be found in PubChem BioAssay (NCI).

Structures are written as SMILES. About 83,000 compounds went through this panel and 20% of them were active in at least one assay; those are over-represented in the sample as a whole.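 How to read the values: 0–100, growth inhibition (40 = 60% inhibited); 0, no net growth; -100 to 0, cell death (-40 = 40% of starting cells died; -100 = all dead).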 A number with no mark means an inactive call. Active and inactive are the calls of the source. The calls were made as follows: active = growth percent below 10; inactive = the rest.

Common to all, as to assay: NCI-60 one-dose screen, 48 h (100 = growth as untreated, 0 = no growth, -100 = all killed)
Conditions in all cases: 10 µM unless noted

Assay [1] concerns HCT-15 colon.
Assay [2] has as its system HT29 colon.
The test system of assay [3] is SNB-75 CNS.
In assay [4] the test system is SNB-19 CNS.
Assay [5] concerns U251 CNS.
Assay [6] relates to PC-3 prostate.
The test system of assay [7] is SK-MEL-5 melanoma.
For assay [8], the system named is UACC-62 melanoma.
Assay [9] deals with LOX IMVI melanoma.
The test system of assay [10] is SK-MEL-28 melanoma.

In the case of `CN1CCN(CC(=O)N2c3cccc4cccc(c34)N(C(=O)CN3CCN(C)CC3)C2c2cn(-c3ccccc3)nc2-c2cccc([N+](=O)[O-])c2)CC1`, the growth in assay [1] was -13.6% (active); in assay [2] it was -33.5% (active); in assay [3], 65%; in [4], 24.9%; in assay [5], -64.4% (active); in assay [6] it was 22.6%. Besides, the growth was -97.8% (active) in assay [7], -83.6% (active) in assay [8], -93.8% (active) in [9] and -89.5% (active) in assay [10].

On to `Clc1ccc2c(c1)N(CCCN1CCCC1)c1ccccc1S2`, for which the growth is 17.6% in assay [1]; 21% in assay [2]; 75.4% in assay [3]; 58.1% in assay [4]; 36.9% in [5]; 18.6% in assay [6]. For the same molecule, the growth was -86.5% (active) in [7], -36.5% (active) in [8], -52.5% (active) in assay [9] and 42.3% in [10].

Regarding `COc1ccc2c(c1)c(-c1nn3cc(-c4cccs4)nc3s1)cn2C`, the growth in assay [1] is 47.6%; in [2], 52.1%; in assay [3], 50.3%; in assay [4], 82.5%; in assay [5], 65.9%; in assay [6], 69.6%. The growth is 66.7% in assay [7], 64.1% in [8], 54.1% in assay [9] and 97.8% in assay [10].

Take `Cc1cc2[nH]c(=O)c3c4ncccc4cn3c2cc1C`: the growth in assay [1] is 5.25% (active); in [2] it was -23.7% (active); in assay [3] it was 99.4%; in assay [4] it was 50.2%; in assay [5] it was 24.1%; in [6] it was 57.1%. Further, the growth was 70% in assay [7], -8.94% (active) in assay [8], -83.3% (active) in assay [9] and 95.1% in [10].

Take `Cc1onc2c(-c3ccccc3)n[nH]c(=O)c12`: the growth in assay [1] was 104%; in [2], 90.4%; in assay [3] it was 83%; in [4], 90.3%; in assay [5], 97.6%; in [6], 90.5%. Also, the growth in [7] is 105%; in assay [8] it was 95.3%; in [9] it was 104%; in [10], 108%.

On to `c1ccc(Cc2nn3cc(-c4ccccc4)nc3s2)cc1`, for which the growth in [1] is 95.1%; in assay [2], 94.9%; in assay [3], 102%; in assay [4], 103%; in assay [5] it was 107%; in [6], 93.7%. In addition, the growth was 101% in [7], 82.6% in assay [8], 86.2% in assay [9] and 109% in [10].

For the molecule `Nc1nc2ccccc2c2c(=O)c3cc(F)ccc3sc12`, the growth in [1] is 98.6%; in [2] it was 99.8%; in [3], 93.1%; in [4] it was 101%; in assay [5], 105%; in assay [6] it was 103%. For the same molecule, the growth in assay [7] is 98.5%; in assay [8], 102%; in [9], 99.6%; in [10], 103%.

Take `O=C(Cc1ccc(F)c(Cl)c1)Nc1cc(C2(C(F)(F)F)CC2)nn1CC1CCCCC1`: the growth in assay [1] is 5.75% (active); in assay [2], 8.71% (active); in assay [3], -8.19% (active); in [4] it was 14.7%; in assay [5] it was 1.68% (active); in assay [6] it was 0.348% (active). Besides, the growth in assay [7] was -74.5% (active); in [8] it was 0.508% (active); in [9], 11.6%; in assay [10], 19.7%.

Consider `O=C(Nc1ccc(-c2nc(-c3cccc(OCCN4CCOCC4)c3)c(-c3ccnc(Br)c3)[nH]2)cc1)c1ccccc1`, for which the growth in assay [1] is -7.78% (active); in assay [2], 1.79% (active); in [3] it was -37.3% (active); in [4] it was -0.968% (active); in [5] it was 8.84% (active); in [6], 18.3%. Moreover, the growth in [7] is -92.7% (active); in assay [8], -15.9% (active); in assay [9], -58.8% (active); in [10], -29.5% (active).

`COc1cccc(Cc2nn3cc(-c4ccccc4)nc3s2)c1`: the growth in assay [1] is 76.9%; in assay [2], 54.6%; in [3], 99.7%; in assay [4] it was 102%; in assay [5], 99.1%; in assay [6], 96.5%. For the same molecule, the growth in assay [7] is 93.9%; in assay [8], 91.1%; in [9] it was 51.5%; in [10], 113%.

Take `CCOC(=O)CCN(C(=O)Nc1ccccc1)C1CCCCC1`: the growth is 119% in assay [1]; 114% in [2]; 83.5% in assay [3]; 110% in assay [4]; 118% in [5]; 119% in [6]. The growth is 99.2% in [7], 106% in [8], 118% in assay [9] and 131% in assay [10].

For `CCCCCCNC(=O)Oc1ccc(/C(=C(\C)c2ccc(Cl)cc2)c2ccc(OCCN3CCCCC3)cc2)cc1`, the growth is 8.87% (active) in assay [1]; -10.1% (active) in assay [2]; 59.5% in assay [3]; 68% in assay [4]; 34.7% in [5]; 29.6% in assay [6]. For the same molecule, the growth is 25% in assay [7], 54.5% in assay [8], 3.75% (active) in [9] and 29.4% in [10].

Consider `c1ccc(Nc2cc(-c3cccnc3)[nH]n2)cc1`, for which the growth in assay [1] is 101%; in assay [2], 100%; in [3], 52.8%; in assay [4], 77.9%; in [5], 84%; in assay [6], 102%. In addition, the growth in assay [7] is 101%; in [8] it was 102%; in assay [9], 103%; in assay [10], 105%.

With `CCOC(=O)C1=C(N)Oc2c(sc3c(C)cccc23)C1c1ccc(OC)cc1` (stereo not given), the growth in assay [1] is 21.7%; in assay [2], 84.7%; in assay [3], -3.57% (active); in assay [4], 28.8%; in assay [5] it was 26.6%; in [6], 28.7%. In addition, the growth is 52.5% in assay [7], 17% in [8], 32.3% in [9] and 46.5% in assay [10].

For the molecule `N#CC1=C(N)Oc2c(sc3c(Br)cccc23)C1c1ccc(Br)cc1` (stereo not given), the growth in assay [1] is 22.4%; in assay [2] it was 1.76% (active); in [3], 15%; in assay [4] it was 52.6%; in [5], 14%; in assay [6] it was 15.3%. Further, the growth in [7] was 15.6%; in assay [8], 21.2%; in [9], 21.6%; in [10], 50.6%.

As to `C/C(=N/NC(N)=S)c1sc(Nc2cccc(Cl)c2)nc1C`, the growth in assay [1] is 57.8%; in [2] it was 79%; in [3], 120%; in assay [4] it was 87.9%; in assay [5] it was 89.8%; in assay [6] it was 74.8%. In addition, the growth in [7] was 87.1%; in assay [8], 92.9%; in assay [9] it was 63.6%; in assay [10], 94.8%.

With `CN1C(=C2C(=O)OC(C)(C)OC2=O)CCC1C(=O)NCc1ccc(Cl)cc1Cl` (stereo not given), the growth in [1] was 101%; in [2], 79.5%; in [3] it was 107%; in [4], 97.7%; in [5], 95.5%; in [6], 83%. In addition, the growth in assay [7] was 91.6%; in assay [8], 86.9%; in assay [9], 93.5%; in [10] it was 93%.

Turning to `O=C(N/N=C/[C@H](O)[C@H](O)[C@H](O)CO)c1ccc(NC(=O)c2cccnc2)cc1`, the growth in [1] is 106%; in assay [2], 104%; in assay [3] it was 97.4%; in assay [4], 97.7%; in assay [5], 105%; in [6], 96.3%. For the same molecule, the growth is 104% in assay [7], 96.2% in [8], 99.1% in [9] and 112% in [10].

With `CCOc1cccc(NC2=C(Br)C(=O)C(C)=C(C)C2=O)c1`, the growth in assay [1] was 98.6%; in assay [2], 107%; in assay [3], 56.3%; in [4] it was 94%; in assay [5] it was 97.3%; in assay [6], 73.8%. The growth in assay [7] is 89%; in assay [8] it was 81.5%; in [9] it was 26%; in assay [10] it was 104%.

For `Fc1cc(-c2nnc3n2NC(=Nc2ccc(Cl)cc2)CS3)c(Cl)cc1Cl`, the growth in assay [1] was 97.3%; in [2], 93.8%; in [3] it was 71.7%; in [4] it was 93.6%; in assay [5], 94.9%; in assay [6], 111%. Further, the growth is 88.9% in assay [7], 81.4% in assay [8], 86.5% in assay [9] and 99% in assay [10].

Take `CCOC(=O)c1cn2ncnc(Oc3ccc(NC(=O)NCCN(C)C)c(Cl)c3)c2c1C`: the growth was 23.2% in [1]; 7.1% (active) in assay [2]; 99.1% in assay [3]; 82.8% in assay [4]; 70% in [5]; 68.6% in [6]. Besides, the growth was 60.9% in assay [7], 21.7% in [8], 10.3% in assay [9] and 37.6% in [10].

`O=c1c2cc(F)ccc2sc2c(NCCO)nc3ccccc3c12`: the growth in assay [1] is 101%; in assay [2], 107%; in assay [3], 87%; in assay [4], 94%; in assay [5], 97.6%; in [6], 105%. Further, the growth was 99.4% in assay [7], 94.2% in [8], 97.2% in assay [9] and 126% in assay [10].

For the molecule `CCc1ccc(Oc2c(-c3ccc(OCc4ccc(Cl)cc4)cc3O)n[nH]c2C(F)(F)F)cc1`, the growth in [1] was 12.8%; in [2] it was 86.1%; in [3] it was 36.6%; in assay [4] it was 25.4%; in [5], 9.9% (active); in assay [6], 13.9%. Moreover, the growth is -14% (active) in [7], 17.9% in assay [8], 7.09% (active) in [9] and 22.9% in assay [10].

Consider `C#Cc1cccc(NC(=O)Nc2ccccc2NC(=O)CCl)c1`, for which the growth in assay [1] is -19.8% [8.25 µM] (active); in assay [2] it was -15.5% [8.25 µM] (active); in assay [3] it was -83.9% [8.25 µM] (active); in assay [4], 19.7% [8.25 µM]; in [5], -85.2% [8.25 µM] (active); in assay [6], -29% [8.25 µM] (active). Also, the growth in assay [7] is -94.8% [8.25 µM] (active); in [8] it was -94.1% [8.25 µM] (active); in assay [9], -94.4% [8.25 µM] (active); in [10] it was -10.4% [8.25 µM] (active).

Regarding `Cc1ccc(C2CC(c3ccc(Nc4ccnc5cc(Cl)ccc45)cc3)=NN2C=O)cc1` (stereo not given), the growth in assay [1] is 18.6%; in [2] it was 41.8%; in assay [3], 76.3%; in assay [4], 74.4%; in [5], 58.6%; in assay [6] it was 57.4%. For the same molecule, the growth in assay [7] was 10.4%; in assay [8], 36.9%; in assay [9], 34%; in [10] it was 51.7%.
